The source made the active and inactive calls. Entries that show only a call come without a potency. Calls follow the shape of the dose curve; as a rule, active = well fitted inhibition curve with a large enough effect; inconclusive = small, poorly fitted or top-dose-only effect; inactive = flat fitted curve, though single readings scatter.
Potency is read from the fitted curve at half-maximal effect.

Sequence of DNA dC->dU-editing enzyme APOBEC-3G (Homo sapiens) (Q9HC16 whole entry, looked up): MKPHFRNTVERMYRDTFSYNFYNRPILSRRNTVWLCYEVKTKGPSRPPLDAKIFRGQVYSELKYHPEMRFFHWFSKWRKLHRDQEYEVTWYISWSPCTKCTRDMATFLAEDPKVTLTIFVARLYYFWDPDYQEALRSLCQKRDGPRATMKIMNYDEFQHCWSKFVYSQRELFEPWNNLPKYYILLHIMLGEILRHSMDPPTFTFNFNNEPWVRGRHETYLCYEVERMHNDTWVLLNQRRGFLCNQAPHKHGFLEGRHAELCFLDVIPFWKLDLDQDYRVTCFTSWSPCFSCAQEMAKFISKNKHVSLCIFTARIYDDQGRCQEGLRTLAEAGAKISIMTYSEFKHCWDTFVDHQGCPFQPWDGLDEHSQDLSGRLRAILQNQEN

The target in this test is DNA dC->dU-editing enzyme APOBEC-3G (Homo sapiens) (UniProt Q9HC16). Nature of the test: qHTS for inhibitors of Vif-A3G interactions: Validation (AID 588379). Particulars: Vif-A3G protein interaction assay; series mostly up to 46.1 µM. From the text:
The recent discovery and characterization of host restriction factors, which provide a potent defense to invading retroviruses, has provided new targets for antiviral drug development. APOBEC3G (A3G) and APOBEC3F (A3F) are potent cytidine deaminases that block HIV-1 replication; HIV-1 expresses the Vif protein, which counteracts A3G and A3F by binding to them and inducing their proteasomal degradation.
The Vif-A3G and Vif-A3F interactions provide two potential targets for development of small molecules which can interfere with the ability of Vif to degrade A3G or A3F. […] To identify inhibitors that can interfere with Vif mediated degradation of A3G and A3F, we have developed Hela cell lines that stably express A3G or A3F tagged with eYFP at the C-terminal end (A3G-eYFP or A3F-eYFP, respectively) and Vif. In the absence of an inhibitor, Vif induces degradation of A3G-eYFP and A3F-eYFP, and the cells are not fluorescent. In the presence of an inhibitor, it is expected that Vif will be unable to degrade A3G-eYFP and/or A3F-eYFP, resulting in an increase in yellow fluorescence. In this assays Vif A3G was screened against the Molecular Library Small Molecile Repository (MLSMR).
NIH Chemical Genomics Center [NCGC]
NIH Molecular Libraries Probe Centers Network [MLPCN]
Assay Submitter (PI): Vinay Pathak, National Cancer Institute
5 uL of 700 cells/well of A3G-YFP cells are dispensed into black, clear bottom plates. The plates are incubated overnight at 37 deg C. 23 nL of compounds are added by pintool. The plates are incubated overnight at 37 deg C and then read on the TTP Acumen (Ex 488/ Em 500-530).
On the technique in general: qHTS replaces the single test concentration by a dilution series.
Turning to `Cc1nc2sccn2c(=O)c1CCN1CCC(=C(c2ccccc2)c2ccc(F)cc2)CC1`, the Potency entry was “inactive”.
The entry for `C[C@@H](NC(=O)/C(C#N)=C/c1ccc(O)c(O)c1)c1ccccc1` is “inactive”; for `O=C(O)c1cc(=O)c2c(Cl)cc(Cl)cc2[nH]1` it is “inactive”; for `O=C(O)c1cc([N+](=O)[O-])ccc1NCCCc1ccccc1` it is “inactive”.
Then `COc1cc2c(CCNC(C)=O)c[nH]c2cc1Cl`, with “inactive”; and `C[C@@H](CN1CCC(Cc2ccccc2)CC1)[C@@H](O)c1ccc(O)cc1`, with “inactive”.
Then `CC(C)(C=O)Cc1cc(C(C)(C)C)c(O)c(C(C)(C)C)c1`, with “inactive”; and `CN1[C@@H]2CC[C@H]1CC(OC(=O)C(CO)c1ccccc1)C2` (stereo partly drawn), with “inactive”.
Take `O=C(O)c1cc(=O)c2ccccc2[nH]1`: the Potency result is “inactive”.
For the compound `O=C(Nc1ccccc1)c1cc([N+](=O)[O-])ccc1Cl`, the Potency result was “inactive”.
Turning to `N#C/C(=C\c1ccc(O)c(O)c1)C(=O)NCc1ccccc1`, the Potency entry was “inactive”.
Turning to `N[C@H](CCCP(=O)(O)O)C(=O)O`, the Potency result is “inactive”.
Turning to `Cc1cc(NC(=O)Nc2ccc3c(ccn3C)c2)sn1`, the Potency result was “inactive”.
Then `CC(C)NC[C@H](O)COc1cccc2[nH]ccc12`, with “inactive”; and `COC(=O)c1c(C)[nH]c(C)c1C(=O)c1ccccc1Cc1ccccc1`, with “inactive”; and `CCCN(CC1CC1)c1nc(C)nc(Nc2c(Cl)cc(Cl)cc2Cl)c1Cl`, with “inactive”.
Then `O=C(O)[C@@H]1C[C@@H](C(=O)O)N1`, with “inactive”; and `CNCC[C@H](Oc1ccc(C(F)(F)F)cc1)c1ccccc1`, with “inactive”; and `CCC1C(=O)OCC1Cc1cncn1C` (stereo not drawn), with “inactive”.
As to `C[N+]1(C)CCC(OC(=O)C(c2ccccc2)c2ccccc2)CC1`, the Potency entry is “inactive”.
The entry for `CCCCCCCC/C=C\CCCCCCCC(=O)NCCO` is “inactive”.
The entry for `O=C(Nc1cccc(C(=O)Nc2ccc(S(=O)(=O)O)c3cc(S(=O)(=O)O)cc(S(=O)(=O)O)c23)c1)Nc1cccc(C(=O)Nc2ccc(S(=O)(=O)O)c3cc(S(=O)(=O)O)cc(S(=O)(=O)O)c23)c1` is “inactive”; for `O=c1[nH]c2cc([N+](=O)[O-])c([N+](=O)[O-])cc2[nH]c1=O` it is “inactive”.
The figure for `Cc1ccc(O)c(N=Nc2ccccc2)n1` is 10.6 µM (active); for `N#C/C(=C\c1ccc(O)c(O)c1)C(=O)NCCCc1ccccc1` it is “inactive”; for `Oc1cc2c(cc1O)CN(C(=S)NCCc1ccc(Cl)cc1)CCC2` it is “inactive”.
For `N[C@@H](CC(=O)O)C(=O)O`, the Potency result is “inactive”.
With `O=C1C(SCCO)=C(SCCO)C(=O)c2ccccc21`, the Potency is 4.73 µM (active).
As for `COc1cc(CNC(=O)CCCC/C=C/C(C)C)ccc1O`, the Potency entry was “inactive”.
The entry for `CC12C(=O)OC(=O)C1(C)C1CCC2O1` (stereo not drawn) is “inactive”; for `Cn1cc(C2=C(c3ccc(Cl)cc3Cl)C(=O)NC2=O)c2ccccc21` it is 2.99 µM (active); for `Clc1ccc(N2CCN(Cc3c[nH]c4ncccc34)CC2)cc1` it is “inactive”.
Turning to `CN1CCC[C@H]1c1cccnc1`, the Potency result was “inactive”.

The values are drawn from PubChem BioAssay (NCATS).
